# Compounds with a hit are over-represented: about 10% of the library has one in this group of screens.
# ALOX12 inhib: 12-hLO (ALOX12) enzyme inhibition. AID 1452. hit rate 0.12% among 150,000. Potency, µM (highest dose often 57.1 µM), most hits filed as inhibitors. purified 12-hLO, xylenol orange hydroperoxide absorbance; active means well fitted inhibition curve with a large enough effect; inconclusive means small, poorly fitted or top-dose-only effect; further: nearly all actives have a fitted effect of over 55% in size
# Target sequence (P18054 whole entry, looked up): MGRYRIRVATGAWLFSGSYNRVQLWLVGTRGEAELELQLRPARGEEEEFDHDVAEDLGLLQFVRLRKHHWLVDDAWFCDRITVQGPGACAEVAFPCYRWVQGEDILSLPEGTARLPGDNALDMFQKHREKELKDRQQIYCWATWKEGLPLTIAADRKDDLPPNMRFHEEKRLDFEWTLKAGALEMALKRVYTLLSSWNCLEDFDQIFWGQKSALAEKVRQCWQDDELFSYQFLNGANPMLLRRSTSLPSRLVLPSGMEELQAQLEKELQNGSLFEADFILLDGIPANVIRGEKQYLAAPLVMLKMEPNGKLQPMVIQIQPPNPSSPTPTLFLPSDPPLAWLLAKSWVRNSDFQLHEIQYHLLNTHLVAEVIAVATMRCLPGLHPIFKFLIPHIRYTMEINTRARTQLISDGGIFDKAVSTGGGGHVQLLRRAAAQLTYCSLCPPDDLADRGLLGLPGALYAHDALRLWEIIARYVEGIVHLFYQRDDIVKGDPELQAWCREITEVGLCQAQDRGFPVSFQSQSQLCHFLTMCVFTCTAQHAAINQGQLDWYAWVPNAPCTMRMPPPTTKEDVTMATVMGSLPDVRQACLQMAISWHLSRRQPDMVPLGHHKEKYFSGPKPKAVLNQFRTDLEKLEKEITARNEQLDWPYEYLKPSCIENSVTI
#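 Purified human 12hLO (150 nM), preincubated 15 min with compound, then 40 uM arachidonic acid for 30 min, room temperature, Hepes pH 7.0 with 0.01% Triton X-100. Hydroperoxide detected by ferrous iron/xylenol orange; 573/405 nm absorbance ratio gives reaction progress.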
# PNC assembly inh: blocks assembly of the perinucleolar compartment; activity change (PNC), negative = inhibition, % at 10 µM; hit rate 3.1% among 140,000; PC3M PTB-GFP, PNC prevalence imaging, 16 h; stronger effect = lower value;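 active means readout at or below -70, meaning at least 70% loss of cells showing the perinucleolar compartment, a nuclear body marking cancer cells; inconclusive means readout between -30 and a set limit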
#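 Read-out is percentage of cells bearing a perinucleolar compartment, from automated 20x imaging of fixed, Hoechst-stained PC3M PTB-GFP cells. Cells were seeded 4 h, then exposed 16 h to compound (23 nl of library stock) in duplicate plates.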
# Lamin A splicing: changes lamin A minigene splicing in HeLa cells; HeLa LMNA splicing GFP/RFP minigene ratio, 48 h; hit rate 0.01% among 200,000; Potency, µM (doses to about 46.1 µM), actives largely listed as inhibitors; AID 1487; active means well fitted inhibition curve with a large enough effect in the signal ratio, with a control signal flat, not every such curve was filed as active; inconclusive means small, poorly fitted or top-dose-only effect, or effect the other way, or a change in a side signal; the % refers to the signal ratio
#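 S3 HeLa cells stably expressing lamin A-EGFP splicing minigene plus DsRed2, 600 cells/well, 48 h compound exposure at 37C. Laser-scanning cytometry; analysed as GFP (500-530 nm)/RFP (575-640 nm) total intensity ratio; 0.5% DMSO vehicle.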
# HPGD inh: blocks human HPGD enzyme activity; P15428; hit rate 4.3% among 150,000; Potency, µM, hits mostly inhibitors; purified HPGD, NADH fluorescence kinetic, PGE2 substrate; AID 894
#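 20 nM HPGD preincubated 15 min at room temperature with compound in 50 mM Tris-HCl pH 8, 0.01% Tween 20. Started with 1 mM NAD+ and 30 uM prostaglandin E2; NADH fluorescence (360/450 nm) read 5 times over 30-s intervals, last minus first.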
# ALDH1A1 block: blocks purified human ALDH1A1 activity. Purified ALDH1A1, NADH fluorescence, propionaldehyde substrate. Potency, µM (top dose mostly 75.3 µM), hits mostly inhibitors. hit rate 7.3% among 220,000. AID 1030
# A number is an active result; 0 = inactive; ? = inconclusive; - = not tested or not shown; [ ] = remark or other dose. Unless noted, the call rests on the fitted dose curve; in most records, active means well fitted inhibition curve with a large enough effect (not every such curve was filed as active); inconclusive means small, poorly fitted or top-dose-only effect, or another doubt; inactive means no such curve, though single readings can be large or run the other way.
SMILES,ALOX12 inhib,PNC assembly inh,Lamin A splicing,HPGD inh,ALDH1A1 block
COc1cc(C2CC(=O)n3c(nc4ccccc43)S2)cc(OC)c1OC (configuration not stated),0,-98,0,0,?
CC(=O)c1cc(C#N)c(Oc2cc(C)cc(C)c2)nc1C,0,-114,0,0,0
C/C(CCC(=O)OC[C@@H]1O[C@H](C#Cc2ccccc2)C=C[C@@H]1Oc1ccc(C)cc1)=N/O[C@@H](C)c1cn([C@H](CO)Cc2ccccc2)nn1,-,-,-,-,0[13.5 µM]
CCOc1cc(CNc2ccc(N3CCOCC3)cc2)cc(Br)c1OCC,?,-113.4,?,0,?
O=C(c1ccc(-c2nnc(Nc3ccccc3)c3ccccc23)cc1)N1C[C@H]2C[C@H](C1)c1cccc(=O)n1C2,0,0,0,32µM,0
Cc1cc(C)c(NC(=O)Nc2ccccc2C)c(Cl)c1,-,-,-,-,0
CC(=O)Nc1ccc(Oc2ccccc2)cc1,-,-,-,-,0
Cc1ccc(C(CC(=O)NCc2ccco2)c2ccccc2)c(O)c1 (configuration not stated),0,0,0,16µM,0
CC1(C)CC(=O)c2c(noc2-c2ccccc2)C1,0,0,0,22µM,?
COc1cccc(CNC(=O)CCn2cccn2)c1,-,-,0,-,-
COc1ccc(Nc2ccc3c(c2)=NC2(CCCCC2)[N+]=3[O-])cc1,0,0,?,0,3.5µM
CC12CN3CC(C)(CN(C1)C3c1ccc3c(c1)OCO3)C2 (configuration not stated),-,-,0,-,0
NC(=O)c1ccc(-n2nnnc2Oc2ccccc2C(=O)N2CCOCC2)cc1,0,-122,0,0,0
CC(C)[C@H](NS(=O)(=O)c1ccccc1)C(=O)OCC(=O)Nc1ccc2c(c1)OCO2,0,0,0,0,0
CCOC(=O)c1c(C)oc2nc(C)nc(Nc3cc(C)ccc3OC)c12,-,-,0,-,-
COc1ccc(CCNC(=O)c2ccc3c(=O)n(Cc4ccco4)c(=S)[nH]c3c2)cc1OC,0,?,0,0,2.51µM
CCOC(=O)c1[nH]c(C)c(CCC(=O)N2CCN(c3cccc(OC)c3)CC2)c1C,-,-,0,-,-
CC(CCC(=O)O)C1CCC2C3CC[C@H]4CC(O)CC[C@@]4(C)C3C=C[C@]12C (some centres not stated),0,-,-,0,0
O=C1N/C(=C/c2cccn2-c2ccccc2)C(=O)N1Cc1ccc(F)cc1,0,0,0,0,?
C/C(=N\NC(=O)c1c(C)nc2ccccn12)c1ccco1,-,-,0,-,0
COc1cccc([C@@H]2Oc3ccc(OC)cc3C(=O)[C@H]2OC(=O)NCCc2ccc(OC)c(OC)c2)c1,-,-,-,0,0
Cc1cccc(N/C=C(\[N+](=O)[O-])S(=O)(=O)c2ccccc2)c1,-,-,0,-,0
COC(=O)C1=C(C(=O)c2ccccc2)C(c2ccc(O)c(OC)c2)n2nnnc2N1 (configuration not stated),0,0,0,0,0
O=[N+]([O-])c1cc(/C=N/n2c(-c3ccncc3)n[nH]c2=S)ccc1Cl,-,-,0,-,?
COc1ccccc1OCc1ccc(C(=O)N/N=C/c2ccco2)cc1,0,-114,0,0,0
SMILES,ALOX12 inhib,PNC assembly inh,Lamin A splicing,HPGD inh,ALDH1A1 block
Cn1ncc(S(=O)(=O)Cc2ccccc2)c(Cl)c1=O,-,-,-,-,1.12µM
Cc1ccccc1NC(=O)C1c2cccc[n+]2CC(=O)N1c1c(C)cccc1C (configuration not stated),0,?,0,0,11.2µM
CN(C)CCNc1nc2c(c(=O)[nH]c(=O)n2C)n1CC(O)COc1ccc(Cl)cc1Cl (configuration not stated),0,0,?,22µM,?
O=C(CN1C(=O)C2CCCCC2C1=O)Nc1nc(-c2ccccn2)cs1 (configuration not stated),0,0,?,28.2µM,22.4µM
O=C(O)/C=C/C(=O)Nc1ccccc1-c1ccccc1,0,-109,0[0.0737 µM],28µM,?
CCOc1ccccc1Nc1nnc(SCC(=O)Nc2nc(-c3ccc(OC)cc3)cs2)s1,-,-,?,-,25µM
Cc1nn(-c2ccccc2)c2c1C(c1ccco1)C(C#N)=C(N)O2 (configuration not stated),0,0,0,0,1µM
CCOc1ccc(-c2cc(C(=O)N3CCN(c4ccc(C)cc4)C(C)C3)c3ccccc3n2)cc1 (configuration not stated),-,-,0,-,-
COc1ccc(-c2coc3cc4oc(=O)c5ccccc5c4cc23)cc1F,0,-81.3,?,?,0
C=CCOC(=O)C1=C[C@@H](c2ccc(Br)cc2)C[C@@H](OCc2ccc(CO)cc2)O1,-,-,-,-,18µM
Cc1ccc(S(=O)(=O)Oc2ccc(/C=N/NC(=O)c3cccnc3)cc2)cc1,-,-,-,-,13µM
O=c1[nH]ncc2ccccc12,0,-,-,0,?
O=C1CSc2nc3ccccc3n21,0,0,0,?,?
Cc1cccc(CNc2ncnc3ccc(-c4ccccc4C#N)cc23)c1,0,-,0,?,?
NNc1nc(-c2ccccc2)cc(-c2ccccc2O)n1,0,-106,?,0,0
CCn1nc(C)c2c(-c3ccccc3)cc(=O)n(C(C)C(=O)NCCc3ccccc3)c21 (configuration not stated),-,-,0,-,-
Cn1cc(/C=N/n2cnc3scc(-c4ccc(Cl)cc4)c3c2=O)c2ccccc21,0,-99,?,?,?
CCOC(=O)c1sc(=S)n(C)c1NC(=O)c1ccccc1Cl,0,0,0,28µM,32µM
Cc1cccc(-n2c(C)cc(C(=O)NC3CCCCC3)c2C)c1,0,?,0,0.71µM,0
CCOC(=O)c1c(-c2ccc(C)o2)csc1NC(=O)CSc1nncs1,?,?,0,20µM,11µM
Cc1ccc(NC(=S)/C(=C(\[O-])c2ccc(Cl)s2)[n+]2cccc(CO)c2)cc1C,-,-,-,-,14.1µM
O=C(COc1ccc(C(=O)c2ccccc2)cc1)NCc1ccc(F)cc1,0,-81.4,?,0,?
O=C(Nc1ccc(NC(=O)C2CC2)nc1)c1ccco1,0,0,0,0,0
COc1ccc(C(=O)CN2CCN(S(=O)(=O)c3cccc([N+](=O)[O-])c3)CC2)cc1OC,0,?,?,?,20µM
CN(C)c1oc(-c2ccccc2[N+](=O)[O-])nc1C#N,-,-,-,-,10µM
SMILES,ALOX12 inhib,PNC assembly inh,Lamin A splicing,HPGD inh,ALDH1A1 block
c1ccc(Cn2c(NCc3ccncc3)nc3ccccc32)cc1,-,-,-,-,25µM
CN1c2ccccc2C(C)(C)C12CC(c1ccc(Cl)c(S(=O)(=O)N3CCCC3)c1)=NO2 (configuration not stated),0,-120.9,?,0,0
Cc1ccc(-n2nnnc2SCC(=O)Nc2sccc2C#N)cc1,0,0,0,0,0
CCCNC(=O)c1ccc2c(=O)n(Cc3ccco3)c(=S)[nH]c2c1,-,-,-,-,7.08µM
CCOC(=O)c1ccccc1NC(=O)N(C)CCc1c(C)nn(CC)c1C,-,-,0,-,-
COc1ccccc1CN(Cc1cc2c(C)ccc(C)c2[nH]c1=O)Cc1nnnn1Cc1ccco1,0,0,0,0,14µM

# Screening data deposited in PubChem BioAssay by National Center for Advancing Translational Sciences (NCATS).
